MITF primary = MITF inhibitors, primary screen, biochemical, AlphaScreen, human; 650,000 compounds, 0.91% hits; inhibition, % at 2.6 µM; AlphaScreen MITF homodimerization, bead proximity signal; Microphthalmia-associated transcription factor (Homo sapiens), O75030; in the data active means inhibition above about 50%
Target sequence (O75030 whole entry, looked up): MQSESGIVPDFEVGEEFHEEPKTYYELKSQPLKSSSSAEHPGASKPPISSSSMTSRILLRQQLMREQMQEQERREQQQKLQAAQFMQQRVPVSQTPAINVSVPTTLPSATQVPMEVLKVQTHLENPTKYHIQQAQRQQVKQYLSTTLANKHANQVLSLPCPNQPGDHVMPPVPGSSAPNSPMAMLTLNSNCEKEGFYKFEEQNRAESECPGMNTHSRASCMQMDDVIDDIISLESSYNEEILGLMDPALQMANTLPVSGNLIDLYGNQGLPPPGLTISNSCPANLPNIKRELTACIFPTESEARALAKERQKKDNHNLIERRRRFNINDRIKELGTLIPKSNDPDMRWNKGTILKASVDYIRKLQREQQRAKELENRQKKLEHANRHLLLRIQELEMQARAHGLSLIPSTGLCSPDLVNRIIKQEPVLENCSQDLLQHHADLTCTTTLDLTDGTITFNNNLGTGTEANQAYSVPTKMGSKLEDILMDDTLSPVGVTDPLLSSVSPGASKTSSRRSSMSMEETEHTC
TEAD-YAP inh = TEAD-YAP interaction inhibition, primary screen, TEAD-YAP interaction inhibitor project, luminescence, HEK-TIYL cells. TEAD-Gal4/YAP UAS-luciferase luminescence. inhibition, % at 9.12 µM. 640,000 compounds, 1.4% hits. AID 1259422, 2018; in the data active means inhibition above about 32%
GPR151 activ = activators of human GPR151, primary screen, cell-based, PathHunter beta-arrestin, luminescence; G-protein coupled receptor 151 (Homo sapiens), Q8TDV0; PathHunter beta-arrestin GPR151 cells; activation, % at 11.2 µM; 650,000 compounds, 1% hits; in the data active means activation above about 4.9%
FBW7 activator = FBW7 E3 ligase activators, primary screen, biochemical, AlphaScreen, human. 650,000 compounds, 0.13% hits. F-box/WD repeat-containing protein 7 (Homo sapiens), Q969H0. AlphaScreen FBW7–phospho-cyclin E peptide binding, activator screen. normalized activity (activation), % at 26.1 µM; in the data active means normalized activity above about 1.9%;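 further: purified mutant Fbw7 with reduced substrate affinity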
GPR151 conf act = GPR151 activators, triplicate retest, confirmation, cell-based, PathHunter beta-arrestin, luminescence. shares compounds with GPR151 activ. activation, % at 11.2 µM. 6,700 tested, under 10 active. GPR151 PathHunter beta-arrestin cells, 90 min; % of EA-reagent control over plate median;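 active means mean percent activation across replicates above the confirmation screen cutoff of 4.91%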
GPR119 ag = GPR119 activators in beta-arrestin cells, counter-screen for GPR151 activator project, cell-based, PathHunter beta-arrestin, luminescence, triplicate; shares compounds with GPR151 activ; 90 min; 0 = compound-well median, 100 = enzyme-acceptor control; activation, % at 11.2 µM; 6,700 compounds, 0.3% hits; AID 1508611, 2020;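 active means mean percent activation in the counterscreen above 29.09%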;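 further: counterscreen on off-target GPR119 to flag nonselective hits from the GPR151 activator screen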
Each line names hits and unclear results; the compound was inactive in the other large screens (follow-up assays come after a bar, where shown). Only some compounds are listed: those with a hit (about 3.5% of all), similar ones and a draw of the others.

Cc1ccc2c(CSc3n[nH]c(N)n3)cc(=O)oc2c1C	GPR151 activ 11 | GPR151 conf act inactive | GPR119 ag inactive
O=C(CCc1ccccc1)N1CCc2c(nc(N3CCCC3)[nH]c2=O)C1	none
CCOc1ccc(-c2nc(NC(C)=O)c3c(=O)oc4c(OC)cccc4c3n2)cc1	GPR151 activ 9.2 | GPR151 conf act inactive | GPR119 ag inactive
COc1ccccc1OCC(=O)Nc1nc(CN2CCc3ccccc3C2)cs1	none
COC(=O)CN1C(=O)S/C(=C/c2cccc([N+](=O)[O-])c2O)C1=O	GPR151 activ 5.3 | GPR151 conf act inactive | GPR119 ag inactive
OCCC1CCCCN1c1ccnc2c(-c3ccc(CO)cc3)cnn12 (centres undefined)	none
CCCCOC(=O)C1C2C=CC3(CN(C4CCCCC4)C(=O)C13)O2 (centres undefined)	GPR151 activ 5.8 | GPR151 conf act inactive | GPR119 ag inactive
CCCCCC(=O)/C=C/[C@@H]1[C@@H](C/C=C\CCCC(=O)O)[C@@H](O)C[C@H]1O	GPR151 activ 5.5 (no result: TEAD-YAP inh, FBW7 activator) | GPR151 conf act inactive | GPR119 ag inactive
O=C(Nc1ccc2c(c1)OCO2)C1CC12CCN(C(=O)c1ccc(-c3ccco3)cc1)CC2 (centres undefined)	GPR151 activ 5.5 | GPR151 conf act inactive | GPR119 ag inactive
CCCNc1nc(-c2c(C)nn(C)c2C)nc2c1ncn2-c1ccsc1	none
CCC1Sc2cc(S(=O)(=O)CCC(=O)NCc3cccnc3)ccc2NC1=O (centres undefined)	GPR151 activ 7.5 | GPR151 conf act inactive | GPR119 ag inactive
Cc1cc2c(cc3c(=O)n(CC(=O)NCCCN4CCCC(C)C4)nc(C)n32)s1 (centres undefined)	GPR151 activ 7.7 | GPR151 conf act inactive | GPR119 ag inactive
Cc1cc(C)n(CCCNCC(O)COc2ccc(-c3ccccc3)cc2)n1 (centres undefined)	none
COC(=O)C(NC(=O)c1ccc(C)cc1)(Nc1sc2c(c1C#N)CCC(C)C2)C(F)(F)F (centres undefined)	none
COc1ccc(CC(=O)NNC(=O)c2ccc(OC)cc2)cc1	none
O=C(COc1ccc(C(=O)N2CCN(CCc3ccccc3)CC2)cc1)C1CC1	GPR151 activ 5.1 | GPR151 conf act inactive | GPR119 ag inactive
CCN(CC)c1nc(NCc2cccnc2)nc(N2CCN(c3ccccn3)CC2)n1	GPR151 activ 6.0 | GPR151 conf act inactive | GPR119 ag inactive
COc1ccc(CNCC(O)CO)cc1OC (centres undefined)	none
O=C(NCc1cccc(C(F)(F)F)c1)c1cccc(Nc2nccc3ccccc23)n1	GPR151 activ 5.5 | GPR151 conf act inactive | GPR119 ag inactive
COc1ccc(/C=N/NC(=S)Nc2cccc(C(=O)O)c2)c(OC)c1	none
Cc1ccc(CN(CC(=O)O)S(=O)(=O)c2ccc(Cl)cc2)cc1	none
CCOc1ccc(S(=O)(=O)Nc2cc(F)ccc2F)c2cccnc12	none
COc1cc(C(=O)N2CCN(Cc3cccc(Cl)c3)CC2)cc(OC)c1OC	none
OCCCn1c(-c2ccccc2)cc(=S)c2c1CCCC2	none
CCOC(=O)C1CCN(c2nc3cc(Br)ccc3s2)CC1	none
COc1ccc(/C=N/N(C)C2=NCCN2)c(OC)c1OC	GPR151 activ 6.9 | GPR151 conf act inactive | GPR119 ag inactive
C/C(=N/NC(=O)COc1cccc(Cl)c1)c1cccc([N+](=O)[O-])c1	GPR151 activ 6.6 | GPR151 conf act inactive | GPR119 ag inactive
CC(C)C(=O)Nc1nnc(S(=O)(=O)N(C)c2ccc(Cl)cc2)s1	GPR151 activ 5.8 | GPR151 conf act inactive | GPR119 ag inactive
CCOc1ccccc1N(C)C(=O)c1nn(-c2cc(OC)cc(OC)c2)c(=O)c2ccccc12	GPR151 activ 6.6 | GPR151 conf act inactive | GPR119 ag inactive
O=C(c1ccsc1)N1CCc2ccc(NC(=O)C3(c4ccccc4)CC3)cc2C1	GPR151 activ 5.9 | GPR151 conf act inactive | GPR119 ag inactive

Source: PubChem
